LGR2 antag = Drosophila LGR2 receptor signaling inhibition. HEK293 LGR2, CRE-luciferase, bursicon-stimulated, 4 h. inhibition, % at 9.99 µM. 380,000 compounds, 0.35% hits;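 active = drop in luminescence signal, shown as inhibition above about 50% in the replicate tests, limit read from the data, passing the limit was not always enough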;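 note: agonist challenge used bursicon conditioned medium at about half maximal strength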
EBV LMP1 NFkB = Epstein-Barr LMP1 NF-kappaB reporter inhibition. inhibition, % at 12.5 µM. 350,000 compounds, 0.69% hits. LMP1-induced NF-kappaB luciferase reporter cells, luminescence; in the data active = inhibition above about 41%;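 note: 0% = neutral control wells and 100% = reference inhibitor control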
TROY signal inh = blocks TROY-dependent signaling in reporter cells | inhibition, % at 10 µM | AID 1347056 | Q293 LMP1-TROYcd NF-kB luciferase reporter, 4 h | 360,000 compounds, 0.98% hits;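 active = compounds whose plate-normalised and pattern-corrected inhibition of the luciferase reporter signal at the single screening dose is 50% or more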
TWEAK Fn14 block = inhibitors of TWEAK-Fn14 interaction signaling; TWEAK-stimulated Fn14 reporter cells, luciferase luminescence, 8 h; inhibition, % at 10 µM; 360,000 compounds, 2% hits; AID 1159606; in the data active = inhibition above about 50%
EWS-Fli inh = inhibitors of EWS/Fli oncoprotein transcriptional activity; A673 NR0B1-luciferase reporter, viability-normalised; inhibition, % at 12.6 µM; 350,000 compounds, 0.67% hits; AID 651661;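 active = mean inhibition of at least 50% after viability correction, with every replicate also passing that limit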;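 note: firefly luciferase signal divided by Alamar Blue viability fluorescence both relative to DMSO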
Starred values were filed as active, the others as inactive; / = not tested or not shown; ! = not confirmed by another sample. Sampled rows, rich in hits. Any-hit rate of the full collection: about 2.5%.

SMILES | LGR2 antag | EBV LMP1 NFkB | TROY signal inh | TWEAK Fn14 block | EWS-Fli inh
CN=Cc1nc(-c2ccccc2)oc1O | / | -1 | -50 | -1 | /
COc1ccc(-n2cnc3c(cnn3CCC#N)c2=N)cc1 | 2 | 85* | 8 | -12 | /
c1ccc2cc(CCO[C@H]3CCCCO3)ncc2c1 | 55* | 26 | 10 | 66* | 36
COc1cccc2c1OC1(C)CC2NC(=O)N1c1cccc(C(=O)Nc2ccc3c(c2)OCCO3)c1 (stereo not given) | -19 | 8 | 31 | 83* | /
COc1ccc(CC(=O)N(Cc2ccccc2)c2cccc(C)c2)cc1OC | 3 | -6 | -5 | 9 | /
COc1cccc(C(=O)CC(=O)C(=O)Nc2ccc(C)cc2Cl)c1 | 14 | 46* | 36 | 91* | 9
Cn1cccc1/C=C1\Cc2ccccc2C1=O | -77 | -52 | -31 | 6 | -82
S=c1sc2c(Cl)ncnc2n1-c1ccccc1 | 104* | 27 | 30 | 43 | 74*
O=C(C1COc2ccccc2O1)N1CCN(Cc2ccc(Br)cc2F)CC1 (stereo not given) | 5 | 3 | 15 | 64* | 14
Cc1ccc(/C=C/c2nc3ccccc3s2)s1 | / | 43* | 76* | 86* | /
O=[N+]([O-])c1ccc(S(=O)(=O)c2cccc(C(F)(F)F)c2)nc1 | / | 76* | 62* | -3 | /
CN(C)c1ccc(C(=S)NCc2ccco2)cc1 | / | -5 | -27 | 63* | /
CN1C(=O)c2cc(NC(=O)c3ccc(F)c(F)c3)ccc2OC[C@@H]2O[C@H](CC(=O)N[C@@H]3CCN(Cc4ccccc4)C3)CC[C@@H]21 | 10 | / | / | / | 8
CC(C)C/C=C1\CCc2c([nH]c3ccccc23)C1=O | -93 | -53 | -50 | -19 | -60
O=C(Nc1ccc(Cl)cc1)N[C@@H]1CC[C@H](CCn2cc(-c3ccccc3F)nn2)O[C@@H]1CO | -5 | / | / | / | 3
C[C@@H]1CCCCO[C@H](CN(C)S(=O)(=O)c2ccccc2)[C@H](C)CN([C@H](C)CO)C(=O)c2cc(N(C)C)ccc2O1 | 2 | / | / | / | 4
COc1ccc(C(=O)NCC(=O)Nc2ccccc2)cc1OC | / | -1 | / | 59* | /
Clc1ccc(Cn2cc(/C=N/n3cnnc3)c3ccccc32)c(Cl)c1 | / | -2 | 46 | 54* | /
COc1cc(/C=C/C(=O)O)ccc1O | / | -2 | -2 | -6 | -6
COc1cccc(-c2cn3nc(C)c(C)nc3n2)c1 | 26 | 6 | 5 | 5 | /
C[C@@H]1CN([C@@H](C)CO)C(=O)c2cc(C#CCc3ccccc3)cnc2O[C@@H]1CN(C)Cc1ccccc1 | 6 | / | / | / | 8
CCOc1ccc2nc(SCc3ccc(CC(=O)O)cc3)c(C#N)cc2c1 | 12 | 1 | 76* | 37 | 9
O=C(NCCN1CCOCC1)c1ccc(Cl)c(S(=O)(=O)N2CCCC2)c1 | 8 | 1 | 9 | 27 | 7
O=[N+]([O-])c1ccc(-n2nnnc2-c2ccccc2)cc1 | 17 | 0 | 4 | 9 | /
O=C(/C=C/c1cccs1)Nc1nncs1 | -15 | -12 | -29 | -17 | -31
SMILES | LGR2 antag | EBV LMP1 NFkB | TROY signal inh | TWEAK Fn14 block | EWS-Fli inh
O=C(/C=C\c1cccs1)c1c(O)ccc2ccc(=O)oc12 | 28 | -11 | 5 | 51* | /
C[C@H]1CN([C@@H](C)CO)C(=O)c2cc(NS(C)(=O)=O)ccc2O[C@@H]1CN(C)S(=O)(=O)c1cccs1 | 3 | / | / | / | -1
COc1ccc(C2=NO[C@@H]3C(=O)N(C4CCCCC4)C(=O)[C@H]23)cc1OC | / | 0 | 25 | 7 | /
O=C(C[C@H]1CC[C@H]2[C@@H](COC[C@@H](O)CN2S(=O)(=O)c2ccc(Cl)cc2)O1)NCCN1CCCC1 | 9 | / | / | / | 1
O=C(CSc1nnnn1-c1ccccc1)NC(=O)Nc1ccc2c(c1)OCCO2 | / | 1 | -40 | 2 | /
Cc1ccc(S(=O)(=O)N(C)C[C@@H]2Oc3ccc(NC(=O)NC4CCCCC4)cc3C(=O)N([C@H](C)CO)C[C@@H]2C)cc1 | 12 | / | / | / | 11
c1ccc(-n2nnnc2-n2cnc3ccccc32)cc1 | -6 | -12 | 31 | 54* | 6
O=C(O)C(O)c1ccccc1 (stereo not given) | 9 | 83*! | 1 | 22 | 1
COC(=O)c1ccccc1NC(=O)CSc1nc(-c2ccco2)cc(C(F)(F)F)n1 | 8 | 19 | 6 | 5 | 51*
Cc1ccc(S(=O)(=O)N(C)C[C@H]2Oc3c(NC(=O)C4CCOCC4)cccc3C(=O)N([C@H](C)CO)C[C@H]2C)cc1 | 1 | / | / | / | -4
CC(=O)Nc1ccc(OCCC[n+]2ccccc2)cc1 | 19 | 0 | 12 | 13 | 13
Cc1ccc(NC2CCCN(C(=O)C3CCCCC3)C2)cc1C (stereo not given) | -3 | -9 | -21 | 69* | 11
Cc1ccc(C(=O)NC(=S)Nc2ccc(Oc3ccc(Cl)cc3)cc2)cc1 | / | -3 | 51* | 1 | /
Cc1cccc(-n2ncc3c(N4CC(C)CC(C)C4)ncnc32)c1 (stereo not given) | -87 | -63 | 33 | 11 | -76
CC=Cc1ccc2n(c1=O)C[C@@H]1[C@@H](CO)[C@H](C(=O)NC3Cc4ccccc4C3)N(CC3CC3)[C@H]21 (mixture of isomers) | -2 | / | / | / | -4
C=C(C)c1cccc(C(C)(C)NC(=O)Nc2cc(C)ccn2)c1 | / | 2 | 52* | 44 | -23
CC(C(=O)Nc1ccc(C(F)(F)F)cc1)N(C)CC(=O)N1CCN(Cc2ccccc2)CC1 (stereo not given) | 13 | 11 | 7 | -9 | 7
CCC(=O)Oc1oc(-c2ccccc2)nc1C=Nc1ccc(C)cc1 | -1 | 2 | 72* | 10 | 17
COc1ccc(NC(=O)CCCC(=O)NCCc2ccc(OC)c(OC)c2)cc1 | -1 | 5 | -13 | 89* | 0
C=C1CC2(CC(c3ccccc3)OC(c3ccccc3)C2)OC1=O (stereo not given) | -9 | -3 | 23 | 87* | 48
NNc1nc(-c2ccccc2Cl)c2cc(Br)ccc2n1 | -9 | 29 | 87* | 28 | 12
C[C@H]1CN([C@@H](C)CO)C(=O)Cc2cc(NC(=O)CCCCCC(=O)Nc3ccccc3N)ccc2O[C@@H]1CN(C)Cc1ccc(Cl)c(Cl)c1 | 2 | / | / | / | 30
C[C@H]1CN([C@@H](C)CO)C(=O)Cc2cc(NC(=O)CCCCCC(=O)Nc3ccccc3N)ccc2O[C@H]1CN(C)Cc1ccncc1 | -18 | / | / | / | 9
Nc1ccc2c(c1)C(=O)C(=O)c1ccccc1-2 | / | 86* | 59* | 105* | /
C[C@H]1CN([C@@H](C)CO)C(=O)c2cccc(NC(=O)c3cnccn3)c2O[C@H]1CN(C)CC1CCCCC1 | 9 | / | / | / | -7
COC(=O)c1cn(NC(=O)c2cc([N+](=O)[O-])ccc2F)c(=O)c2ccccc12 | 17 | 86* | 9 | 68* | 1
CN1CCN(Cc2cc(COCc3ccccc3)c3cccnc3c2O)CC1 | / | 58* | -14 | -13 | /
CCC(CC)C(=O)Nc1cccc(C(=O)Nc2ccc(S(=O)(=O)Nc3ccc(C)cc3)cc2)c1 | 16 | 7 | 54* | 45 | /
COCC(=O)N[C@@H]1CC[C@@H](CC(=O)NCc2ccccc2OC)O[C@@H]1CO | 79* | / | / | / | -3
Fc1cccc(Cl)c1/C=N/Nc1c(Cl)cncc1Cl | -2 | 5 | 19 | 53* | /

Source: PubChem BioAssay
